Reference: the supplement of paper PMC10723795
± gives the standard deviation of the averaged measurements.

System: BJ5TA
Experiment: nucleolar normality score relative to DMSO (fraction of DMSO control); RPE1 is a non-cancer human cell line; higher = more normal nucleoli (less nucleolar stress)
Experimental: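 Selected screen hits were validated in hTERT lines (BJ5TA, CHON-002, RPE1) and cancer lines (DLD1, HCT116). Cells were immunostained for nucleolin and UBF and the nucleolar normality score was measured per field of view, with 4 fields per drug. Scores are normalized to each cell line's own DMSO control. Dose and time are not stated for this panel.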

Row | Structure (SMILES) | nucleolar normality score
1 | CN(C)CCNC(=O)c1cccn2c(=O)c3cc4ccccc4cc3nc12 | 0.0738 ± 0.013
2 | Cc1nc(-c2cn3c(n2)-c2ccc(-c4cnn(C(C)(C)C(N)=O)c4)cc2OCC3)n(C(C)C)n1 [Taselisib] | 0.347 ± 0.013
3 | Cc1cnc(CNC(=O)c2c(=O)c3ccc(N4CCCN(C)CC4)nc3n3c2sc2ccccc23)cn1 | 0.107 ± 0.0069
4 | COC[C@H](NC(=O)c1cnc(C)s1)C(=O)N[C@@H](COC)C(=O)N[C@@H](Cc1ccccc1)C(=O)[C@@]1(C)CO1 [Oprozomib] | 0.449 ± 0.043
5 | CCc1cnn2c(NCc3ccc[n+]([O-])c3)cc(N3CCCC[C@H]3CCO)nc12 [Dinaciclib] | 0.242 ± 0.0091
6 | CC(C)n1nc(-c2ccc3oc(N)nc3c2)c2c(N)ncnc21 [Sapanisertib] | 0.418 ± 0.049
7 | CN1CC[C@H](c2c(O)cc(O)c3c(=O)cc(-c4ccccc4Cl)oc23)[C@H](O)C1 [Flavopiridol] | 0.202 ± 0.03
8 | CC(C)c1cc(C(=O)N2Cc3ccc(CN4CCN(C)CC4)cc3C2)c(O)cc1O [Onalespib] | 0.294 ± 0.019
9 | CC(C)C[C@H](NC(=O)[C@H](CCc1ccccc1)NC(=O)CN1CCOCC1)C(=O)N[C@@H](Cc1ccccc1)C(=O)N[C@@H](CC(C)C)C(=O)[C@@]1(C)CO1 [Carfilzomib] | 0.328 ± 0.027
10 | COc1cccc2c1C(=O)c1c(O)c3c(c(O)c1C2=O)C[C@@](O)(C(=O)CO)C[C@@H]3O[C@H]1C[C@H](N)[C@H](O)[C@H](C)O1 [Doxorubicin] | 0.129 ± 0.025
11 | CC(C)c1c2cc(-c3ccnc(NC4CCC(NC5CCOCC5)CC4)n3)ccc2nn1C (configuration not stated) | 0.317 ± 0.025
12 | C=CCNC1=C2C[C@@H](C)C[C@H](OC)[C@H](O)[C@@H](C)/C=C(\C)[C@H](OC(N)=O)[C@@H](OC)/C=C\C=C(/C)C(=O)NC(=CC1=O)C2=O | 0.306 ± 0.0062
